Marburg entry = inhibitors of Marburg virus binding or entry into cells. Marburg virus pseudotype entry/binding inhibition, cell-based. Potency, µM (top dose mostly 49.2 µM), most hits filed as inhibitors. actives 6.5% (n = 18,000)
LASV entry inh = inhibitors of Lassa virus binding or entry into cells. actives 4.1% (n = 18,000). Potency, µM (series often up to 49.2 µM), hits mostly inhibitors. Lassa virus pseudotyped entry inhibition, cell-based qHTS. AID 720533
Each line names hits and unclear results; the compound was inactive in the other large screens; ! = not active in a repeat. This is a sample that favours compounds with a hit; in the whole collection about 8.6% have one here. Calls come from the whole dose curve; tested in HEK293 cells.

CC(=O)Nc1ccc(OCCOCCOc2ccc(NC(C)=O)cc2)cc1	LASV entry inh inconclusive
CCCCNc1c(C(=O)OCC)c(C)nc2c1cnn2CC	Marburg entry 7.94µM!, LASV entry inh 25.1µM!
Nc1ccn([C@@H]2O[C@H](CO)[C@@H](O)C2O)c(=O)n1 (some centres undefined)	Marburg entry 5µM, LASV entry inh 7.1µM
CCCCCCCCc1ccc(-c2ccc(C(=O)O)cc2)cc1	none
COC(=O)C1=C(C(=O)OC)[C@@H]2N(C)c3ccccc3[C@@]23C[C@@H](C(=O)OC)N(C(=O)NC2CCCC2)C3=N1	Marburg entry inconclusive
CCN1C(N(C)CCc2ccc(Br)cc2)=NC(c2ccccc2)C(C(=O)OC)=C1C (centres undefined)	Marburg entry inconclusive
c1ccc2c(N3CCNCC3)nc(-c3ccc4c(c3)OCO4)nc2c1	Marburg entry 10µM
Nc1ccccc1C(=O)C=Cc1ccccc1	none
CCCS(=O)(=O)NCc1c(C)ncc2c1CCN(C(=O)c1cccc(Cl)c1F)C2	none
O=C1NC(=O)C(c2cccc(Cl)c2)=C1Nc1ccc(Cl)c(C(=O)O)c1	none
CCOC(=O)CN1C(=O)[C@]2(O[C@H](COc3ccccc3)CC3=CCCC32)c2c(Br)cccc21 (some centres undefined)	none (no result: LASV entry inh)
CN1CC[C@]2(C)c3cc(O)ccc3N(C)[C@@H]12	Marburg entry 11.2µM
COc1ccc(/C=C/C(=O)CC(=O)/C=C/c2cccc(O)c2OC)cc1O	Marburg entry 8.9µM, LASV entry inh 10µM
OC[C@H]1O[C@@H](n2cnc3c(=S)nc[nH]c32)[C@H](O)[C@@H]1O	Marburg entry 7.9µM, LASV entry inh 6.3µM
CS(=O)(=O)Nc1cccc(-c2ccc3c(NC(=O)C4CC4)n[nH]c3c2)c1	Marburg entry 3.5µM (no result: LASV entry inh)
CCCC=Cc1ccc(CN2C(C)C(=O)N(Cc3cn(CCOCOC)nn3)CCS2(=O)=O)cc1 (centres undefined)	none (no result: LASV entry inh)
CC[C@@H](C(=O)O)[C@@H]1O[C@@H]([C@@H](C)[C@H](O)[C@H](C)C(=O)[C@H](CC)[C@H]2O[C@]3(C=C[C@@H](O)[C@]4(CC[C@@](C)([C@H]5CC[C@](O)(CC)[C@H](C)O5)O4)O3)[C@H](C)C[C@@H]2C)[C@@H](C)C[C@@H]1C	Marburg entry 6.31µM, LASV entry inh 1µM
O=C(/C=C/c1ccc(O)c(O)c1)c1ccc(O[C@@H]2O[C@H](CO)[C@@H](O)[C@H](O)[C@H]2O)c(O)c1O	Marburg entry 3.2µM
O=c1cc(-c2ccc(O)cc2)oc2cc(O)c([C@@H]3O[C@H](CO)[C@@H](O)[C@H](O)[C@H]3O)c(O)c12	none
NC(N)=NN=C(/C=C/c1ccc([N+](=O)[O-])o1)/C=C/c1ccc([N+](=O)[O-])o1	Marburg entry 14µM, LASV entry inh 6.3µM
CS(=O)(=O)Nc1cccc(-c2nc(N3CCNCC3)c3ccccc3n2)c1	Marburg entry inconclusive
CCCC[C@@H](C)/C=C(C)/C=C(\C)C(=O)NC1=C[C@@](O)(/C=C/C=C/C=C/C(=O)NC2=C(O)CCC2=O)[C@@H]2O[C@@H]2C1=O	Marburg entry 5.62µM, LASV entry inh 15.8µM
Cc1ccc2c(c1)Cc1c(C(=O)NC3CCCCC3)nn(-c3ccc(Cl)cc3Cl)c1-2	Marburg entry inconclusive
CCN(CC)CCOC(=O)C1(C2CCCCC2)CCCCC1	Marburg entry 11µM!, LASV entry inh inconclusive
CC1CCC2(OC1)OC1CC3C4CC[C@@H]5CC(O)CC[C@@]5(C)C4CC(=O)[C@]3(C)C1C2C (some centres undefined)	none
COC(=O)[C@]1(CC=Cc2ccccc2)C=C[C@@H](C)[C@H](c2ccccc2Br)N1C(=O)C(F)(F)F	none
COc1ccc(Nc2nccc(NCCO)n2)cc1	none
C=CCOC(=O)N[C@H](c1ccc2ccccc2c1)[C@H](C)C=CCC(=O)OC	none (no result: LASV entry inh)
O=C(Nc1n[nH]c2nc(-c3ccco3)c(Br)cc12)C1CC1	Marburg entry inconclusive
COc1cccc(-c2cc(=O)c3cc(NC(=O)c4ccc(N(C)C)cc4)ccc3[nH]2)c1	Marburg entry 3.98µM, LASV entry inh inconclusive
Cc1cc(F)ccc1O[C@H]1C=C[C@@H](c2ccc3c(c2)OCO3)O[C@H]1CO	none
Nc1ccn([C@@H]2O[C@H](CO)[C@@H](O)[C@H]2O)c(=O)n1	none
COC(=O)c1c(C(=O)OC)c2c3ccccc3cc(-c3ccccc3)n2c1C(=O)OC	none
CCOC(=O)CCC(=O)O[C@H]1[C@H](O[C@@H]2[C@@H](C)[C@H](O[C@H]3C[C@@](C)(OC)[C@@H](O)[C@H](C)O3)[C@@H](C)C(=O)O[C@H](CC)[C@@](C)(O)[C@H](O)[C@@H](C)C(=O)[C@H](C)C[C@@]2(C)O)O[C@H](C)C[C@@H]1N(C)C	none
CCCCCCCCCCCCCCCC[N+](C)(C)Cc1ccccc1	Marburg entry 25µM, LASV entry inh inconclusive
CCNC(C)Cc1cccc(C(F)(F)F)c1 (centres undefined)	none
O=C1C[C@@H](c2ccc(O)c(O)c2)Oc2c1ccc(O[C@@H]1O[C@H](CO)[C@@H](O)[C@H](O)[C@H]1O)c2O	Marburg entry inconclusive
COC(=O)[C@@]1(C=C2c3ccc(F)cc3[C@@H](OC)[C@@H]2C)[C@@H]2c3ccccc3O[C@@H]21	Marburg entry inconclusive
COc1cc(CNc2nc(C)c(-c3ccn(CC4CCCN(C)C4)n3)s2)ccc1F (centres undefined)	Marburg entry inconclusive
C=C(C)C(O)C=Cc1ccc(Br)cc1 (centres undefined)	Marburg entry inconclusive
O=C(Cn1cc(COc2ccc([N+](=O)[O-])cc2)nn1)c1ccc(O)cc1	none
CC12C=C(C=CCCc3ccco3)C(C)(C1)[C@H](CCc1ccco1)CC2=O (some centres undefined)	none
CCCCCCCCCCCCCCCC[n+]1ccccc1	Marburg entry 13µM, LASV entry inh 22µM
COc1cc(-c2ccc(C(F)(F)F)cn2)cc2c1OCCN(S(=O)(=O)C[C@]13CC[C@H](CC1=O)C3(C)C)C2	Marburg entry inconclusive, LASV entry inh 13µM
c1ccc2c(c1)CCCc1cc(NCCN3CCOCC3)nnc1-2	none
O=C1NCN(c2ccccc2)C12CCN(CCCOc1ccc(F)cc1)CC2	Marburg entry 18µM, LASV entry inh 16µM
CC(=O)OC[C@H]1O[C@H](CCON=C(C)CCC(=O)OC[C@H]2O[C@H](C#Cc3ccccc3)C=C[C@H]2Oc2ccc(C)cc2)C=C[C@H]1OC(C)=O	none
COCCCC/C(=N\OCCN)c1ccc(C(F)(F)F)cc1	Marburg entry 14.1µM
CC(C)C[C@H](NC(=O)[C@@H](COC(C)(C)C)NC(=O)[C@H](Cc1ccc(O)cc1)NC(=O)[C@H](CO)NC(=O)[C@H](Cc1c[nH]c2ccccc12)NC(=O)[C@H](Cc1cnc[nH]1)NC(=O)[C@@H]1CCC(=O)N1)C(=O)N[C@@H](CCCN=C(N)N)C(=O)N1CCC[C@H]1C(=O)NNC(N)=O	none
COC(=O)N1C2CC(=O)O[C@H]3c4cc5c(cc4[C@]1(C)[C@@]3(Br)c1ccccc12)OCO5	none
FC(F)(F)c1cc(NC(=S)NC(c2ccccc2)c2ccccc2)cc(C(F)(F)F)c1	Marburg entry inconclusive
Cc1nn(-c2ccc(F)cc2)c(C)c1CNC(=O)c1ccc(-n2cc(NC(=O)c3ccoc3)cn2)cc1	none
Cc1nnc2n1-c1sc(CCc3ccc(CC(C)C)cc3)cc1C(c1ccccc1Cl)=NC2C (centres undefined)	Marburg entry 14µM, LASV entry inh 7.9µM
CCCCCCC[N+](CC)(CC)CCCCc1ccc(Cl)cc1	Marburg entry inconclusive, LASV entry inh 5µM
C/C=C1\NC(=O)[C@H]2CSSCC/C=C/[C@H](CC(=O)N[C@H](C(C)C)C(=O)N2)OC(=O)C(C(C)C)NC1=O (some centres undefined)	Marburg entry 1.1µM, LASV entry inh 3.2µM

Bioassay records as filed in PubChem.
